# Results taken from PubChem BioAssay AID1159580 (chemical genetic matrix, 2015).
# Among all 5,500 compounds or so, about 2,000 (36%) were called active. Not shown: some 18% with an inconclusive outcome. Some of the results follow. A number with no mark means an inactive call. Rule as the data show it: active = normalized growth mostly below about 0.91 (no sharp cut-off); inconclusive = no clear call, values can overlap the other calls; inactive = mostly above about 0.92.
# Assay: chemical genetic growth profiling, strain panel (AID 1159580);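 also: tested at 20 µM; growth read once vehicle control cultures reached saturation at 30 °C; 1 = growth at the plate median or of vehicle wells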
# Settings: S. cerevisiae deletion strains, growth OD
structure (smiles),measurement,setting,value
C=C1CCC(=O)C(C)CCC2C1CC2(C)C (stereo unspecified),normalized growth,"locus YAL013W, strain DEP1, stronger effect = lower value",1.01
same,normalized growth,"locus YBR021W, strain FUR4, stronger effect = lower value",1
same,normalized growth,"locus YBR229C, strain ROT2, stronger effect = lower value",1.02
same,normalized growth,"locus YCL029C, strain bik1, stronger effect = lower value",0.993
same,normalized growth,"locus YDL035C, strain GPR1, stronger effect = lower value",1
same,normalized growth,"locus YDL074C, strain BRE1, stronger effect = lower value",1
same,normalized growth,"locus YDL101C, strain DUN1, stronger effect = lower value",1.03
same,normalized growth,"locus YDL134C, strain PPH21, stronger effect = lower value",1.03
same,normalized growth,"locus YDL185W, strain tfp1, stronger effect = lower value",1
same,normalized growth,"locus YDL192W, strain arf1, stronger effect = lower value",0.972
same,normalized growth,"locus YDR101C, strain arx1, stronger effect = lower value",0.987
same,normalized growth,"locus YDR150W, strain NUM1, stronger effect = lower value",1.02
same,normalized growth,"locus YDR162C, strain NBP2, stronger effect = lower value",1.06
same,normalized growth,"locus YDR318W, strain mcm21, stronger effect = lower value",0.998
same,normalized growth,"locus YDR388W, stronger effect = lower value",0.997
same,normalized growth,"locus YDR502C, strain sam2, stronger effect = lower value",1
same,normalized growth,"locus YEL061C, strain CIN8, stronger effect = lower value",1.01
same,normalized growth,"locus YER110C, stronger effect = lower value",0.99
same,normalized growth,"locus YER155C, strain BEM2, stronger effect = lower value",1.02
same,normalized growth,"locus YER167W, strain BCK2, stronger effect = lower value",1.01
same,normalized growth,"locus YGL078C, strain dbp3, stronger effect = lower value",0.995
same,normalized growth,"locus YGL086W, strain mad1, stronger effect = lower value",0.986
same,normalized growth,"locus YGL248W, strain PDE1, stronger effect = lower value",1.03
same,normalized growth,"locus YGR135W, strain pre9, stronger effect = lower value",1.01
same,normalized growth,"locus YGR252W, strain gcn5, stronger effect = lower value",1
same,normalized growth,"locus YHR030C, strain SLT2, stronger effect = lower value",1.02
same,normalized growth,"locus YHR079C, strain IRE1 (second series), stronger effect = lower value",0.984
same,normalized growth,"locus YHR094C, strain hxt1, stronger effect = lower value",0.996
same,normalized growth,"locus YHR129C, strain ARP1, stronger effect = lower value",1.02
same,normalized growth,"locus YHR200W, strain rpn10, stronger effect = lower value",0.995
same,normalized growth,"locus YIL066C, strain RNR3, stronger effect = lower value",1.02
same,normalized growth,"locus YIL073C, strain SPO22, stronger effect = lower value",0.971
same,normalized growth,"locus YIL125W, strain kgd1, stronger effect = lower value",0.987
same,normalized growth,"locus YIR030C, strain dcg1, stronger effect = lower value",0.998
same,normalized growth,"locus YJL095W, strain BCK1, stronger effect = lower value",1.02
same,normalized growth,"locus YJL134W, strain LCB3, stronger effect = lower value",1.02
same,normalized growth,"locus YJL168C, strain set2, stronger effect = lower value",1.01
same,normalized growth,"locus YJL187C, strain SWE1 (second series), stronger effect = lower value",1.03
same,normalized growth,"locus YJR043C, strain POL32, stronger effect = lower value",1.03
same,normalized growth,"locus YKL009W, strain mrt4, stronger effect = lower value",0.976
same,normalized growth,"locus YKL068W, stronger effect = lower value",1.01
same,normalized growth,"locus YKL085W, strain MDH1 (second series), stronger effect = lower value",0.99
same,normalized growth,"locus YKL085W, strain MDH1, stronger effect = lower value",0.99
same,normalized growth,"locus YKR001C, strain vps1, stronger effect = lower value",0.864 (active)
same,normalized growth,"locus YLR039C, strain RIC1, stronger effect = lower value",1.01
same,normalized growth,"locus YLR058C, strain SHM2, stronger effect = lower value",1.02
same,normalized growth,"locus YLR102C, strain apc9, stronger effect = lower value",0.994
same,normalized growth,"locus YLR262C, strain YPT6, stronger effect = lower value",1.03
same,normalized growth,"locus YLR268W, strain sec22, stronger effect = lower value",0.985
same,normalized growth,"locus YLR330W, strain CHS5, stronger effect = lower value",1.02
same,normalized growth,"locus YLR342W, strain FKS1 (second series), stronger effect = lower value",1.01
same,normalized growth,"locus YLR371W, strain rom2, stronger effect = lower value",0.994
same,normalized growth,"locus YLR418C, strain cdc73, stronger effect = lower value",1.01
same,normalized growth,"locus YML016C, strain PPZ1, stronger effect = lower value",1.02
same,normalized growth,"locus YML032C, strain rad52, stronger effect = lower value",0.997
same,normalized growth,"locus YML124C, strain tub3, stronger effect = lower value",0.995
same,normalized growth,"locus YMR078C, strain ctf18, stronger effect = lower value",1
same,normalized growth,"locus YMR223W, strain ubp8, stronger effect = lower value",1.01
same,normalized growth,"locus YMR263W, strain SAP30, stronger effect = lower value",1.03
same,normalized growth,"locus YMR307W, strain GAS1, stronger effect = lower value",1.08
same,normalized growth,"locus YNL067W, strain RPL9B, stronger effect = lower value",1.02
same,normalized growth,"locus YNL233W, strain BNI4, stronger effect = lower value",1.03
same,normalized growth,"locus YNL250W, strain rad50, stronger effect = lower value",1.01
same,normalized growth,"locus YNL271C, strain bni1, stronger effect = lower value",0.999
same,normalized growth,"locus YNL298W, strain CLA4, stronger effect = lower value",1.03
same,normalized growth,"locus YNL307C, strain MCK1, stronger effect = lower value",0.995
same,normalized growth,"locus YNR052C, strain pop2, stronger effect = lower value",0.989
same,normalized growth,"locus YOL006C, strain TOP1, stronger effect = lower value",1.03
same,normalized growth,"locus YOL012C, strain htz1",0.879
same,normalized growth,"locus YOL147C, strain pex11, stronger effect = lower value",0.987
same,normalized growth,"locus YOR061W, strain CKA2, stronger effect = lower value",1.02
same,normalized growth,"locus YOR069W, strain VPS5, stronger effect = lower value",1.02
same,normalized growth,"locus YOR136W, strain idh2, stronger effect = lower value",0.991
same,normalized growth,"locus YOR144C, strain elg1, stronger effect = lower value",0.987
same,normalized growth,"locus YOR184W, strain ser1, stronger effect = lower value",0.977
same,normalized growth,"locus YOR316C, strain cot1, stronger effect = lower value",0.998
same,normalized growth,"locus YPR119W, strain clb2, stronger effect = lower value",0.983
same,normalized growth,"locus YPR141C, strain kar3, stronger effect = lower value",0.994
same,normalized growth,"locus YPR163C, strain tif3, stronger effect = lower value",0.997
same,normalized growth,"locus YPR167C, strain met16, stronger effect = lower value",0.99
same,normalized growth,"strain wtn01, stronger effect = lower value",0.966
